The supplement of paper PMC10849652
Targets with a hit are over-represented here; the source holds about 7,900 in all. About 0.6% of all pairs of compound and target were hits.

Key:
Experiment in all cases: log2 fold change, soluble protein after heating vs DMSO (PISA); higher = thermal stabilisation; K562 cells, 10 uM, 30 min; active = over 0.2 and 3.5 SD of the protein, either way, in both replicates (recomputed)
IRAK-1-4 Inhibitor I = compound: C1COCCN1CCN2C3=CC=CC=C3N=C2NC(=O)C4=CC(=CC=C4)[N+](=O)[O-] [IRAK-1-4 Inhibitor I]
Method in brief: (§1)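 For each measurement, 10 μM compound was applied for 30 min to K562 cells at 2×10^6 cells/mL. Aliquots were heated for 3 min across 48°C-58°C, pooled, and extracted in PBS with 0.5% NP-40 at 4°C; the supernatant after 21,000xg for 90 min was soluble protein. This was quantified by TMTpro 16plex LC-MS/MS with channel sums equalised, and thermal stability was reported relative to control samples from duplicates, on a log2 fold-change scale.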

ibrutinib = compound: C=CC(=O)N1CCC[C@@H](n2nc(-c3ccc(Oc4ccccc4)cc3)c3c(N)ncnc32)C1 [ibrutinib]
Method in brief: as §1

[1] = compound: CC(=O)c1cnc2ccc(-c3cc(Cl)c(O)c(Cl)c3)nc2c1N[C@H]1CC[C@H](CN(C)C)CC1
Method in brief: as §1

ralimetinib = compound: CC(C)(C)Cn1c(N)nc2ccc(-c3[nH]c(C(C)(C)C)nc3-c3ccc(F)cc3)nc21 [ralimetinib]
Method in brief: as §1

[2] = compound: CC(C)(O)CC(=O)NCCn1ccc2ncnc(Nc3ccc(Oc4cccc(C(F)(F)F)c4)c(Cl)c3)c21
Method in brief: as §1

[3] = compound: CC(C)C1=C2N=C(C=C(N2N=C1)NCC3=CC=CC=C3)NCCCCCCN
Method in brief: as §1

[4] = compound: CC(C)C[C@@H](C=O)NC(=O)[C@H](CC(C)C)NC(=O)[C@H](CC(C)C)NC(=O)OCc1ccccc1
Method in brief: as §1

pinometostat = compound: CC(C)N(C[C@H]1O[C@@H](n2cnc3c(N)ncnc32)[C@H](O)[C@@H]1O)[C@H]1C[C@@H](CCc2nc3cc(C(C)(C)C)ccc3[nH]2)C1 [pinometostat]
Method in brief: as §1

[5] = compound: CC1=C(C(CC(=O)N1)C2=CC=C(C=C2)C(F)(F)F)C(=O)NC3=C(C=C4C(=C3)C=NN4)F
Method in brief: as §1

[6] = compound: CC1=C(C2=C(C=C1)C(=O)C3=CC=CC=C3N2CCCN)C
Method in brief: as §1

Measured: log2 fold change

RPS18 (UniProt P62269)
inactive: IRAK-1-4 Inhibitor I -0.099 | ibrutinib 0.053 | [1] 0.052 | ralimetinib 0.055 | [2] 0.06 | [3] -0.043 | [4] 0.054 | pinometostat 0.149 | [5] 0.063
active: [6] -0.531

RAVER1 (UniProt E9PAU2)
inactive: IRAK-1-4 Inhibitor I -0.062 | ibrutinib 0.033 | [1] -0.308 | ralimetinib 0.082 | [2] -0.263 | [3] -0.409 | [4] -0.042 | pinometostat 0.052 | [5] 0.016 | [6] -0.694

REEP4 (UniProt Q9H6H4)
UniProt Q9H6H4, sequence (Q9H6H4 whole entry, looked up): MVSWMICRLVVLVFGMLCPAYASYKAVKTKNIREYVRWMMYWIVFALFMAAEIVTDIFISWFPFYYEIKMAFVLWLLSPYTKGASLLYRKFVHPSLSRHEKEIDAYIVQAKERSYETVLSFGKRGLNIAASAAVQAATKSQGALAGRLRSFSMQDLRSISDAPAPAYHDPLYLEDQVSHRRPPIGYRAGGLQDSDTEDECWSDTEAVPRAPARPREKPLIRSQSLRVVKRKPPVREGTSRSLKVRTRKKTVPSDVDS
inactive: IRAK-1-4 Inhibitor I 0.005 | ibrutinib -0.003 | [1] -0.198 | ralimetinib 0.164 | [2] -0.049 | [3] -0.157 | [4] 0.041 | pinometostat 0.13 | [5] 0.04 | [6] 0.036

RIOK3 (UniProt O14730)
UniProt O14730, sequence (O14730 whole entry, looked up): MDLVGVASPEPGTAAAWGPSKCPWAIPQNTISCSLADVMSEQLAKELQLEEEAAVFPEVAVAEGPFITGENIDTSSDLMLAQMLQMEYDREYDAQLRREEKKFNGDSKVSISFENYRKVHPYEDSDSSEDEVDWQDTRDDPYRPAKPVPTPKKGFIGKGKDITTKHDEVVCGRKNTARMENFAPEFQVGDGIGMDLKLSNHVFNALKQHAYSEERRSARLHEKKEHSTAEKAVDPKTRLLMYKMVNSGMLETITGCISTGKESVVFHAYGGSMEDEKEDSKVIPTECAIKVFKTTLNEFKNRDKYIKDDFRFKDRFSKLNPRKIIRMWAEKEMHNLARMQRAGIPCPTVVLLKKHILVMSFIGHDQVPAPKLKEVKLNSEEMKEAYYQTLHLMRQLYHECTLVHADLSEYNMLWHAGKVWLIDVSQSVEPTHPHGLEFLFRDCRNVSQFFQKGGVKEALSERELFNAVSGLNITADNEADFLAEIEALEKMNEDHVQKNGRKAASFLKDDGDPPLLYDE
active: [6] -0.231
inactive: IRAK-1-4 Inhibitor I 0.087 | ibrutinib 0.002 | [1] 0.024 | ralimetinib -0.009 | [2] -0.083 | [3] -0.009 | [4] 0.021 | pinometostat -0.011 | [5] 0.019

SCAMP2 (UniProt H3BUB6)
inactive: IRAK-1-4 Inhibitor I 0.078 | ibrutinib 0.103 | [1] -0.171 | ralimetinib -0.278 | [2] 0.102 | [3] -0.055 | [4] 0.192 | pinometostat 0.053 | [5] 0.111 | [6] 0.059

RBM12 (UniProt Q9NTZ6)
inactive: IRAK-1-4 Inhibitor I -0.042 | ibrutinib -0.018 | [1] -0.135 | ralimetinib -0.037 | [2] -0.145 | [3] -0.237 | [4] 0.009 | pinometostat -0.043 | [5] 0.012 | [6] -0.007

SCYL3 isoform 2 (UniProt Q8IZE3)
inactive: IRAK-1-4 Inhibitor I 0.087 | ibrutinib 0.02 | [1] -0.002 | ralimetinib -0.043 | [2] -0.063 | [3] -0.052 | [4] -0.002 | pinometostat 0.054 | [5] 0.013 | [6] -0.146

RRP9 (UniProt O43818)
active: [6] -0.432
inactive: IRAK-1-4 Inhibitor I -0.043 | ibrutinib 0.017 | [1] -0.062 | ralimetinib 0.014 | [2] 0.133 | [3] -0.04 | [4] -0.002 | pinometostat 0.01 | [5] 0.136

RPS25 (UniProt P62851)
active: [6] -0.533
inactive: IRAK-1-4 Inhibitor I -0.08 | ibrutinib 0.01 | [1] 0.069 | ralimetinib 0.073 | [2] 0.033 | [3] -0.028 | [4] 0.054 | pinometostat 0.184 | [5] 0.006

RPS16 (UniProt P62249)
active: [6] -0.6
inactive: IRAK-1-4 Inhibitor I -0.137 | ibrutinib 0.036 | [1] 0.054 | ralimetinib 0.032 | [2] 0.011 | [3] -0.02 | [4] 0.035 | pinometostat 0.102 | [5] 0.057

RPP14 (UniProt O95059)
UniProt O95059, sequence (O95059 whole entry, looked up): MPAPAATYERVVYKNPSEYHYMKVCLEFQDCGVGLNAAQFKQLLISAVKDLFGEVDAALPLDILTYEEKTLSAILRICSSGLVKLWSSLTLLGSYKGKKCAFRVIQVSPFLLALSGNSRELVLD
inactive: IRAK-1-4 Inhibitor I -0.035 | ibrutinib 0.073 | [1] -0.021 | ralimetinib 0.009 | [2] 0.051 | [3] -0.021 | [4] 0 | pinometostat 0.021 | [5] 0.041 | [6] -0.04

SAMSN1 isoform 3 (UniProt Q9NSI8)
inactive: IRAK-1-4 Inhibitor I 0.028 | ibrutinib -0.021 | [1] -0.125 | ralimetinib -0.016 | [2] -0.034 | [3] -0.095 | [4] 0.041 | pinometostat 0.014 | [5] 0.023 | [6] 0.008

RNPS1 (UniProt Q15287)
inactive: IRAK-1-4 Inhibitor I -0.159 | ibrutinib -0.031 | [1] -0.317 | ralimetinib 0.128 | [2] -0.039 | [3] -0.126 | [4] 0.066 | pinometostat 0.08 | [5] -0.032
active: [6] -0.746

SCD (UniProt O00767)
inactive: IRAK-1-4 Inhibitor I 0.048 | ibrutinib -0.023 | [1] 0.008 | ralimetinib -0.148 | [2] -0.046 | [3] -0.222 | [4] 0.101 | pinometostat 0 | [5] 0.024 | [6] -0.027

RETREG3 (UniProt Q86VR2)
inactive: IRAK-1-4 Inhibitor I 0.117 | ibrutinib -0.002 | [1] -0.01 | ralimetinib -0.036 | [2] -0.04 | [3] -0.167 | [4] 0.007 | pinometostat 0.035 | [5] -0.024 | [6] -0.016

RCN3 (UniProt Q96D15)
inactive: IRAK-1-4 Inhibitor I 0.131 | ibrutinib 0.075 | [1] -0.048 | ralimetinib -0.013 | [2] 0.013 | [3] 0.047 | [4] 0.026 | pinometostat -0.035 | [5] 0.05 | [6] -0.031

RBM4 (UniProt Q9BWF3)
inactive: IRAK-1-4 Inhibitor I -0.038 | ibrutinib -0.023 | [1] -0.083 | ralimetinib 0.099 | [2] 0.019 | [3] -0.136 | [4] 0.074 | pinometostat 0.076 | [5] 0.007 | [6] -0.027

SLC19A1 (UniProt P41440)
inactive: IRAK-1-4 Inhibitor I 0.017 | ibrutinib -0.025 | [1] -0.034 | ralimetinib 0.005 | [2] -0.061 | [3] 0.104 | [4] 0.045 | pinometostat 0.052 | [5] -0.045 | [6] 0.073

RAB5C isoform 2 (UniProt P51148)
inactive: IRAK-1-4 Inhibitor I 0.015 | ibrutinib 0.017 | [1] 0.039 | ralimetinib 0.027 | [2] -0.012 | [3] 0.064 | [4] -0.042 | pinometostat -0.028 | [5] 0.028 | [6] -0.032

ROCK1 (UniProt Q13464)
UniProt Q13464, sequence (Q13464 whole entry, looked up): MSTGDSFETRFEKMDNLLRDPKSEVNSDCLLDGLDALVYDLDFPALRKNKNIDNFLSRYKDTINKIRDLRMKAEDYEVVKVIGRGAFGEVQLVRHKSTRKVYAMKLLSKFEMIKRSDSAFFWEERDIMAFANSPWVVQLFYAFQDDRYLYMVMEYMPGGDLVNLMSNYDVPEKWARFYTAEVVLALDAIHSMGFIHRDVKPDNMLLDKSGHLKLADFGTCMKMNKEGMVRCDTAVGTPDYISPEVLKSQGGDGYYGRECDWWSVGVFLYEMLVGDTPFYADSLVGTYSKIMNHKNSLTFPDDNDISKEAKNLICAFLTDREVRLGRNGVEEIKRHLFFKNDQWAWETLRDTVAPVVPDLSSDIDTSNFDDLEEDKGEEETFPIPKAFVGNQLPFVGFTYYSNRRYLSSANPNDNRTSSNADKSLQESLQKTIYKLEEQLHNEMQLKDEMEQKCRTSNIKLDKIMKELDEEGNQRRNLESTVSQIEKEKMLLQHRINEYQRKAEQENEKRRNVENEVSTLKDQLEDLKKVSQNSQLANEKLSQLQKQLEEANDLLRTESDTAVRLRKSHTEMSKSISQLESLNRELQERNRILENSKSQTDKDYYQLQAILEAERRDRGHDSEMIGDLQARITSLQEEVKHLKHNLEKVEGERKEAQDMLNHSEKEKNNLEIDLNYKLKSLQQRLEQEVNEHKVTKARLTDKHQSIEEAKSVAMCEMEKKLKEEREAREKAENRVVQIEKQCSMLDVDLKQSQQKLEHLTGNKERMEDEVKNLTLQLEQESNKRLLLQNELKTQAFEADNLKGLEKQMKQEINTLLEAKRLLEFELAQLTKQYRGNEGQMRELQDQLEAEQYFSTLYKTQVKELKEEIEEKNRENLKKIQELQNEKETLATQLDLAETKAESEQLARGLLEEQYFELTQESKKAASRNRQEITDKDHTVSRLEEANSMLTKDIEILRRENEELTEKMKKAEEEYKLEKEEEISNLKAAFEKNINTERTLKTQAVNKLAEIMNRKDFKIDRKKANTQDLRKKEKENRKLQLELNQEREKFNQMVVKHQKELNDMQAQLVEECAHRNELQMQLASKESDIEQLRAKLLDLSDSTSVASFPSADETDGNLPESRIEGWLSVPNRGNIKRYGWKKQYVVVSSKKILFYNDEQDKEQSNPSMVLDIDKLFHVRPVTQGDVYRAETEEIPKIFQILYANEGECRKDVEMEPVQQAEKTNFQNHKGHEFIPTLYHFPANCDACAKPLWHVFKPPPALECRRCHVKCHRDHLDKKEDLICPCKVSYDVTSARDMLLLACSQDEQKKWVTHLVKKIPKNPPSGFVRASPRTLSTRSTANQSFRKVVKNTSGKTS
inactive: IRAK-1-4 Inhibitor I -0.019 | ibrutinib 0.013 | [1] 0.015 | ralimetinib 0.031 | [2] -0.079 | [3] -0.026 | [4] 0.012 | pinometostat 0.027 | [6] -0.013
active: [5] 0.249

RAB8B (UniProt Q92930)
inactive: IRAK-1-4 Inhibitor I 0.028 | ibrutinib -0.009 | [1] 0 | ralimetinib -0.001 | [2] -0.047 | [3] -0.002 | [4] 0.046 | pinometostat -0.091 | [5] 0.019 | [6] 0.004

RCC1 isoform 2 (UniProt P18754)
UniProt P18754, sequence (P18754 whole entry, looked up): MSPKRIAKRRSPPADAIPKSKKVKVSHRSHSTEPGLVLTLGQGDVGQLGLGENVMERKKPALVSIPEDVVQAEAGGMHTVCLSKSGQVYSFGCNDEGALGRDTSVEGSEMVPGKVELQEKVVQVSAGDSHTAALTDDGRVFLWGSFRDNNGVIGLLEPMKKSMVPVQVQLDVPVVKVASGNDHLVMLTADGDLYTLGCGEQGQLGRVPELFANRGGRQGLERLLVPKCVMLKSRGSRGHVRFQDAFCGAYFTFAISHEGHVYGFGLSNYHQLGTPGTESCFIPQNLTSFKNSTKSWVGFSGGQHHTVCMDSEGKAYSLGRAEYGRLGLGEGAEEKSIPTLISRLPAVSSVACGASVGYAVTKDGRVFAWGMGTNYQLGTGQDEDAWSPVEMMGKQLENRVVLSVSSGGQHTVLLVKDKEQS
active: [6] -0.899
inactive: IRAK-1-4 Inhibitor I -0.026 | ibrutinib -0.04 | [1] -0.14 | ralimetinib 0 | [2] -0.16 | [3] -0.094 | [4] 0.041 | pinometostat 0.023 | [5] -0.08

RCOR1 (UniProt Q9UKL0)
UniProt Q9UKL0, sequence (Q9UKL0 whole entry, looked up): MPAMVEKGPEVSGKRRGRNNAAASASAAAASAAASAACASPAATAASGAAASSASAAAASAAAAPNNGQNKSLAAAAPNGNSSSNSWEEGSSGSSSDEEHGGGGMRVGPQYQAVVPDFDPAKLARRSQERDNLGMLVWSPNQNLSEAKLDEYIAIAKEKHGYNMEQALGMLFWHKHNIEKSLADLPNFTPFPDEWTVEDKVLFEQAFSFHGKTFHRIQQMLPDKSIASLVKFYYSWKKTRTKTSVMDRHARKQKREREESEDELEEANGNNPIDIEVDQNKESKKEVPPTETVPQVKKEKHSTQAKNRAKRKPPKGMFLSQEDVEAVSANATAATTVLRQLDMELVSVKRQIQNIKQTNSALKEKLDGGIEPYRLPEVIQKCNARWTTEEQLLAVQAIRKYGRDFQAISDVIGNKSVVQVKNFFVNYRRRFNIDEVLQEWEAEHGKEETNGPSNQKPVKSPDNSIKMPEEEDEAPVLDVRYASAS
inactive: IRAK-1-4 Inhibitor I -0.037 | ibrutinib -0.036 | [1] -0.14 | ralimetinib 0.002 | [2] -0.08 | [3] 0.002 | [4] -0.034 | pinometostat 0.026 | [5] 0.025 | [6] 0.021

RPL38 (UniProt P63173)
inactive: IRAK-1-4 Inhibitor I 0.014 | ibrutinib 0.01 | [1] 0 | ralimetinib 0.043 | [2] 0.113 | [3] 0 | [4] 0.124 | pinometostat 0.07 | [5] 0.013 | [6] -0.026

SERPINA7 (UniProt P05543)
UniProt P05543, sequence (P05543 whole entry, looked up): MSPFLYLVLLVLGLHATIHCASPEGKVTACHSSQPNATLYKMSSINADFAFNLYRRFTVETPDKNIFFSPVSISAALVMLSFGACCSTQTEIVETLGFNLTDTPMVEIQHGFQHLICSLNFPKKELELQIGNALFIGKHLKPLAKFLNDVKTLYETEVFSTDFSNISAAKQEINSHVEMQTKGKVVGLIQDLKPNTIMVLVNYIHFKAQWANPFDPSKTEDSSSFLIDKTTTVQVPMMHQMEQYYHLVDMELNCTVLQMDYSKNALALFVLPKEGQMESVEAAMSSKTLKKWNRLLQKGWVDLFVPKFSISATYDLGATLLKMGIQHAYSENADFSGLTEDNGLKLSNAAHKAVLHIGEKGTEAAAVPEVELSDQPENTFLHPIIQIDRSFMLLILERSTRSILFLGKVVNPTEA
inactive: IRAK-1-4 Inhibitor I 0.095 | ibrutinib 0.229 | [1] 0.227 | ralimetinib -0.062 | [2] 0.314 | [3] 0.066 | [4] 0.043 | pinometostat 0 | [5] 0.077 | [6] -0.245

RPS15 (UniProt P62841)
active: [6] -0.574
inactive: IRAK-1-4 Inhibitor I -0.114 | ibrutinib 0.11 | [1] -0.042 | ralimetinib 0.076 | [2] 0.103 | [3] -0.043 | [4] 0.11 | pinometostat 0.088 | [5] 0.071

RAB3GAP2 (UniProt Q9H2M9)
active: [3] -0.26
inactive: IRAK-1-4 Inhibitor I -0.079 | ibrutinib -0.016 | [1] -0.031 | ralimetinib 0.03 | [2] 0 | [4] 0.026 | pinometostat 0.115 | [5] 0.004 | [6] -0.016

RSPRY1 (UniProt Q96DX4)
inactive: IRAK-1-4 Inhibitor I 0.018 | ibrutinib 0.027 | [1] 0.02 | ralimetinib -0.019 | [2] -0.036 | [3] 0 | [4] 0.079 | pinometostat -0.048 | [5] 0.033 | [6] -0.066

SEC23IP (UniProt Q9Y6Y8)
active: [3] -0.252
inactive: IRAK-1-4 Inhibitor I -0.007 | ibrutinib -0.023 | [1] -0.048 | ralimetinib -0.004 | [2] -0.119 | [4] 0.006 | pinometostat 0.032 | [5] 0.059 | [6] -0.011

RAD50 isoform 2 (UniProt Q92878)
UniProt Q92878, sequence (Q92878 whole entry, looked up): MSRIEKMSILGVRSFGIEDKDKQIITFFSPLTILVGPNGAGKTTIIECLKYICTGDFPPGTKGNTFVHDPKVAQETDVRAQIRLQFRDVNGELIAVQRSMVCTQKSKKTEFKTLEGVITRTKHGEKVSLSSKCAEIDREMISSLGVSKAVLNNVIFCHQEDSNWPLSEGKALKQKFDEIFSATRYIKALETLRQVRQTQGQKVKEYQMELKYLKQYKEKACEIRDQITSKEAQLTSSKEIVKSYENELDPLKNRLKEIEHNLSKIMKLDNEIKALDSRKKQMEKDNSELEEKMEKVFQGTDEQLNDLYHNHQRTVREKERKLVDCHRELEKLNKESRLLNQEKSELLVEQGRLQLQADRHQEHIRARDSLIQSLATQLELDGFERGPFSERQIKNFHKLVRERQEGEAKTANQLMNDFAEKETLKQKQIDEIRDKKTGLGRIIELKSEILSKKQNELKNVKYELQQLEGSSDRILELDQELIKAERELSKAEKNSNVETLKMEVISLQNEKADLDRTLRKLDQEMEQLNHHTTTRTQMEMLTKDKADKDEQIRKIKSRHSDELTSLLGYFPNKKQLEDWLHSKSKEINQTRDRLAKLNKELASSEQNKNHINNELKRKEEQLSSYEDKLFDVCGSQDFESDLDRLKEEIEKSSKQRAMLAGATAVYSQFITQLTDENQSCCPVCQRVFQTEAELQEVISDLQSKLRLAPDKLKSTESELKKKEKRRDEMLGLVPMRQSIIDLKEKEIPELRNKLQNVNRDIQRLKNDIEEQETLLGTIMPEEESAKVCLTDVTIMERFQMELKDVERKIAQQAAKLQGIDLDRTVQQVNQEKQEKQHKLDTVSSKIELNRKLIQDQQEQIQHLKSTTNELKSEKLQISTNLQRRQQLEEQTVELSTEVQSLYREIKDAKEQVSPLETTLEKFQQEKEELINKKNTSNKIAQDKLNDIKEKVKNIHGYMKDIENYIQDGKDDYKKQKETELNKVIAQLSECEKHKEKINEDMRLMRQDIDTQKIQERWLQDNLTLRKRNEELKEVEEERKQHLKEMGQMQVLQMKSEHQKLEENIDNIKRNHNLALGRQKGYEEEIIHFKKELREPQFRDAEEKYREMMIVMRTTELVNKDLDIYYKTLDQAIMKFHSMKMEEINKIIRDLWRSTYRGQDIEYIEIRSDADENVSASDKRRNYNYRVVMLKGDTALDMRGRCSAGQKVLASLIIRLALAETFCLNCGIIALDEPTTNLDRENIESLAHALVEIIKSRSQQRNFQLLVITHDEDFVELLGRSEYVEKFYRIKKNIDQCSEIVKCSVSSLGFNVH
inactive: IRAK-1-4 Inhibitor I -0.005 | ibrutinib -0.004 | [1] -0.099 | ralimetinib -0.03 | [2] -0.003 | [3] -0.002 | [4] -0.014 | pinometostat -0.013 | [5] -0.008 | [6] 0.006
